The text below walks through data of PubChem BioAssay.

Experiment [1] can be described thus: inhibitors of TNFa-induced NFkB p65 translocation, primary screen, imaging, HUVEC, MLSMR starter and 10KST1 sets (AID 438;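 active means inhibition above 20% together with a positive visual image hit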;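 further: compound added about 3h40 before a 20 min TNFalpha stimulation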;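 on inhibition: signal is the nuclear over cytoplasmic p65 intensity ratio per well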). The conditions noted are these: HUVEC TNFa-induced p65 nuclear translocation; cell count: measured here: nuclei count (cytotoxicity indicator), at 2.08 µM; inhibition: at 2 µM, stronger effect = higher value, 0% TNFa-plus-vehicle, 100% no-TNFa wells.

Experiment [2] is described as follows: reduction of polyQ htt aggregates in cells – imaging, exon1htt(103Q)mCFP cells, high-content imaging, primary screen (AID 483;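 active means visual image review flags a hit and inhibition of aggregation exceeds 20%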;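 further: compound exposure lasted 3 days before fixation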;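 on nuclei count: percent of the per-plate median nuclei count of sample wells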). The conditions noted are these: exon1htt(103Q)mCFP cell line, aggregate imaging, at 2 µM; inhibition of aggregation: stronger effect = higher value; nuclei count: measured here: cell count, toxicity.
Experiment [3] is described as follows: endothelial E-selectin expression blockers – imaging, HUVEC, immunofluorescence, MLSMR starter and 10KST1 sets, primary screen (AID 487;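 active means visually confirmed hit in the image check and inhibition above 20%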;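 on inhibition: signal is fraction of cell area covered by stained E-selectin grains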;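 on nuclei count: 100% = median nuclei count of all wells on the same plate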). The conditions noted are these: HUVEC TNFalpha-induced E-selectin immunofluorescence imaging, at 2 µM; inhibition: stronger effect = higher value; nuclei count: measured here: cell number, toxicity.
In experiment [4] the target is Voltage-gated potassium channel subunit beta-2 (Rattus norvegicus) (UniProt P62483). Briefly: inhibitors of rat Kvbeta2 reductase activity – biochemical, NADPH fluorescence, primary screen (AID 622;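 active means fluorescence slope higher than the sample average by over 3 SD, cut at about -0.22 in these data, passing the limit was not always enough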;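 further: slope of raw intensity against log time taken from 70 to 1610 s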). Conditions: recombinant KvBeta, 4-cyanobenzaldehyde reduction, at 10 µM, stronger effect = higher value.
Voltage-gated potassium channel subunit beta-2 (Rattus norvegicus), sequence (P62483 whole entry, looked up): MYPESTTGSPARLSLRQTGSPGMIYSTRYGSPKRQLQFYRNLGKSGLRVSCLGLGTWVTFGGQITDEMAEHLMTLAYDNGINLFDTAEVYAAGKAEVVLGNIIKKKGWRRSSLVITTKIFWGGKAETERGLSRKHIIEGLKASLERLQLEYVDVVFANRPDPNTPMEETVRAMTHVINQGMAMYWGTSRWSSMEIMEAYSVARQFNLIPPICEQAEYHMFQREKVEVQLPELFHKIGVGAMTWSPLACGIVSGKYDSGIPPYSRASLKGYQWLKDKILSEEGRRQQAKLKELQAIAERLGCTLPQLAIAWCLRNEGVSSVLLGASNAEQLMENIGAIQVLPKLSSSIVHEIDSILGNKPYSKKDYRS
Experiment [5] shares this target. Briefly: enhancers of rat Kvbeta2 NADPH turnover – biochemical, NADPH fluorescence, primary screen (AID 623;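 active means NADPH fluorescence slope more negative than the mean of all samples by about 3 SD, 99.7% confidence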;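 further: fluorescence intensity change per second fitted from 20 to 320 s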). The conditions noted are these: Recombinant KvBeta, NADPH fluorescence decrease slope, 10 min; at 10 µM; stronger effect = lower value.
Experiment [6] concerns the target Alpha-2C adrenergic receptor (Homo sapiens) (UniProt P18825). Briefly: compounds altering alpha2C-coupled GIRK flux – cell-based, HEK293 alpha2C/GIRK1/2, thallium flux, primary screen (AID 624;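 active means fluorescence slope after compound addition differing from the mean of all screened samples at 99.7% confidence, in either direction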;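 further: slope of fluorescence ratio to pre-addition baseline per second over 15 to 24 s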). The conditions noted are these: thallium flux BTC fluorescence, at 10 µM, actives lie on both sides.
Experiment [7] in a line: blockers of RIG-like receptor reporter activation – cell-based, Sendai virus stimulus, luciferase, 10K MLSCN set, TLR/RLR signaling modifier project, primary screen (AID 602276;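 active means inhibition at or above 50% at 10 µM; inactive means inhibition below 50%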;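 further: firefly luciferase from ISG56 promoter only with Renilla not read in this screen; 0% = Sendai virus plus DMSO and 100% = medium plus DMSO without virus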). The conditions noted are these: HEK293 RL24 IRF3 luciferase reporter, at 10 µM, stronger effect = higher value. (In a reporter assay the amount or activity of a reporter protein is the signal.)
The nature of experiment [8]: TLR3 IRF3 reporter activation blockers – cell-based, poly I:C stimulus, luciferase, 10K MLSCN set, primary screen (AID 602277). Conditions: HEK293-TLR3 RL24 IRF3 luciferase reporter, at 10 µM, stronger effect = higher value.

SMILES strings stand for the structures. The source made the active and inactive calls.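 How the source made its calls, unless noted: active means inhibition of the reporter signal at or above 50%; inactive means inhibition below 50%.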

Alpha-2C adrenergic receptor (Homo sapiens), sequence (P18825 whole entry, looked up): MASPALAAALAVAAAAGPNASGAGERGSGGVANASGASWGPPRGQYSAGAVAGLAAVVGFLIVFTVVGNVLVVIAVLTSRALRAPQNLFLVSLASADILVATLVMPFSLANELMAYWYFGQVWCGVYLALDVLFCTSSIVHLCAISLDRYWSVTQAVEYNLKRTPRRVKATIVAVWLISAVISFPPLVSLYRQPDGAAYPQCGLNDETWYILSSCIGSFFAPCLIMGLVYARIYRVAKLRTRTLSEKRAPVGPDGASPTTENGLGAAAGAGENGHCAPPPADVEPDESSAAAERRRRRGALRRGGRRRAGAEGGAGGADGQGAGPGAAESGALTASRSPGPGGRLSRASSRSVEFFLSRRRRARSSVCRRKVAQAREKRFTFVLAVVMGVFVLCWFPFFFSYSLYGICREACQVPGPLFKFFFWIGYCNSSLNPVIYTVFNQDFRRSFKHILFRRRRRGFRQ

On to `COC(=O)C1=C(CSCc2ccco2)NC(=O)NC1c1cc(C)ccc1C` (centres undefined), for which the cell count in experiment [1] was determined as 369. The inhibition in experiment [1] is -10.5% (inactive); in experiment [3] it was -20.5% (inactive); in experiment [7], -3.03% (inactive); in experiment [8] it was -1.57% (inactive). For the same compound, the inhibition of aggregation in experiment [2] is -15.1% (inactive). Besides, the nuclei count came out at 115% in experiment [2] and 109% in experiment [3]. Besides, the fluorescence slope in experiment [4] is -0.423 (inactive). The NADPH fluorescence slope in experiment [5] was 3.5e-05 (inactive). Further, the slope in experiment [6] is 0.00488 (inactive).
For the compound `CSc1nnc(-c2ccc(NC(=O)CCc3ccccc3)cc2)n1C`, the cell count in experiment [1] worked out at 711. Also, the inhibition is -28.4% (inactive) in experiment [1], -79.2% (inactive) in experiment [3], -3.25% (inactive) in experiment [7] and 15.4% (inactive) in experiment [8]. For the same compound, in experiment [2], the inhibition of aggregation is -1.8% (inactive). In addition, the nuclei count in experiment [2] came to 100%; in experiment [3] it was 120%. For the same compound, the fluorescence slope in experiment [4] was -0.474 (inactive). Also, in experiment [5], the NADPH fluorescence slope is -3e-05 (inactive). The slope in experiment [6] is 0.00726 (inactive).
`N#Cc1c(-c2ccccc2)nc(N2CCCCCC2)[nH]c1=O`: the cell count in experiment [1] was determined as 379. For the same compound, the inhibition was -6.1% (inactive) in experiment [1], -43.6% (inactive) in experiment [3], 6.52% (inactive) in experiment [7] and 14.7% (inactive) in experiment [8]. Moreover, the inhibition of aggregation in experiment [2] was 1.9% (inactive). Also, the nuclei count in experiment [2] stood at 102%; in experiment [3], 116%. Moreover, the fluorescence slope in experiment [4] was -0.41 (inactive). Besides, the NADPH fluorescence slope in experiment [5] is -1.5e-05 (inactive). Further, in experiment [6], the slope was 0.0048 (inactive).
For `CCc1cc(=O)n2[nH]c(C)c(-c3ccccc3OC)c2n1`, in experiment [1], the cell count is 595. In addition, the inhibition is 2.8% (inactive) in experiment [1], -38.4% (inactive) in experiment [3], 4.14% (inactive) in experiment [7] and 16.3% (inactive) in experiment [8]. In experiment [2], the inhibition of aggregation is 42.7% (inactive). Moreover, the nuclei count in experiment [2] came out at 64.6%; in experiment [3], 96.2%. Moreover, the fluorescence slope in experiment [4] was -0.592 (inactive). The NADPH fluorescence slope in experiment [5] is -2.9e-05 (inactive). In addition, in experiment [6], the slope was 0.00657 (inactive).
As for `Cc1ccc(-c2noc(COc3ccccc3C)n2)cc1`, in experiment [1], the cell count was found to be 607. For the same compound, the inhibition is -7.8% (inactive) in experiment [1], 35.1% (inactive) in experiment [3], -24.5% (inactive) in experiment [7] and -88.2% (inactive) in experiment [8]. Also, the inhibition of aggregation in experiment [2] is 12.3% (inactive). Also, the results for the nuclei count in experiment [2] and in experiment [3] were 110% and 129%, respectively. Further, the fluorescence slope in experiment [4] is -0.484 (inactive). Besides, the NADPH fluorescence slope in experiment [5] is 1.6e-05 (inactive). In addition, the slope in experiment [6] was 0.0049 (inactive).
For `OCCNc1nc2ccc(Cl)cc2[nH]1`, in experiment [1], the cell count amounted to 433. Besides, the inhibition was 2.6% (inactive) in experiment [1], -19% (inactive) in experiment [3], -12.8% (inactive) in experiment [7] and -7.02% (inactive) in experiment [8]. Further, the inhibition of aggregation in experiment [2] is 19.6% (inactive). In addition, the figures for the nuclei count in experiment [2] and in experiment [3] were 106% and 110%, respectively. Further, the fluorescence slope in experiment [4] is -0.365 (inactive). In experiment [5], the NADPH fluorescence slope is 1.9e-05 (inactive). Moreover, the slope in experiment [6] is 0.00613 (inactive).
Consider `Cc1ccc(N2C(=O)c3oc4ccccc4c(=O)c3C2c2cccc(O)c2)nc1` (centres undefined), for which, in experiment [1], the cell count stood at 752. Also, the inhibition in experiment [1] was 6.1% (inactive); in experiment [3], -6.3% (inactive); in experiment [7] it was 11% (inactive); in experiment [8], 14.6% (inactive). In experiment [2], the inhibition of aggregation was -1.9% (inactive). Moreover, the nuclei count worked out at 64.5% in experiment [2] and 66.8% in experiment [3]. Besides, the fluorescence slope in experiment [4] is -0.589 (inactive). Further, the NADPH fluorescence slope in experiment [5] is -3.8e-06 (inactive). The slope in experiment [6] was 0.00643 (inactive).
On to `COc1ccc(Cn2nnnc2C(c2ccccc2OC)N2CCC(C(N)=O)CC2)cc1` (centres undefined), for which the cell count in experiment [1] is 315. Also, the inhibition in experiment [1] is 4.4% (inactive); in experiment [3] it was -39.5% (inactive); in experiment [7], 10.7% (inactive); in experiment [8], 25.5% (inactive). Besides, the inhibition of aggregation in experiment [2] is 6.9% (inactive). Further, the nuclei count in experiment [2] was determined as 74.4%; in experiment [3], 114%. Moreover, in experiment [4], the fluorescence slope is -0.604 (inactive). Also, the NADPH fluorescence slope in experiment [5] was -4.2e-05 (inactive). In addition, the slope in experiment [6] was 0.00453 (inactive).
`CCOc1ccc(C(=O)Nc2ccc(N3CCN(C)CC3)cc2)cc1Br`: in experiment [1], the cell count turned out to be 434. Besides, the inhibition is 3.4% (inactive) in experiment [1], 6.4% (inactive) in experiment [3], -15.1% (inactive) in experiment [7] and -22.4% (inactive) in experiment [8]. Besides, the inhibition of aggregation in experiment [2] is 0.4% (inactive). The results for the nuclei count in experiment [2] and in experiment [3] were 95.5% and 89.5%, respectively. Also, in experiment [4], the fluorescence slope is -0.571 (inactive). The NADPH fluorescence slope in experiment [5] was -3.6e-05 (inactive). Moreover, the slope in experiment [6] was 0.00342 (inactive).

By inhibition is commonly meant the drop in the measured response relative to a control, in per cent.
